Hits are enriched below; roughly 3.5% of the tested compounds scored in any of these assays.
Anthrax LF prot = anthrax lethal factor protease inhibition. multiplex microsphere protease cleavage assay, LF. P15917. inhibition, % at 10 µM. actives 0.12% (n = 360,000). AID 588501
Target sequence (P15917 whole entry, looked up): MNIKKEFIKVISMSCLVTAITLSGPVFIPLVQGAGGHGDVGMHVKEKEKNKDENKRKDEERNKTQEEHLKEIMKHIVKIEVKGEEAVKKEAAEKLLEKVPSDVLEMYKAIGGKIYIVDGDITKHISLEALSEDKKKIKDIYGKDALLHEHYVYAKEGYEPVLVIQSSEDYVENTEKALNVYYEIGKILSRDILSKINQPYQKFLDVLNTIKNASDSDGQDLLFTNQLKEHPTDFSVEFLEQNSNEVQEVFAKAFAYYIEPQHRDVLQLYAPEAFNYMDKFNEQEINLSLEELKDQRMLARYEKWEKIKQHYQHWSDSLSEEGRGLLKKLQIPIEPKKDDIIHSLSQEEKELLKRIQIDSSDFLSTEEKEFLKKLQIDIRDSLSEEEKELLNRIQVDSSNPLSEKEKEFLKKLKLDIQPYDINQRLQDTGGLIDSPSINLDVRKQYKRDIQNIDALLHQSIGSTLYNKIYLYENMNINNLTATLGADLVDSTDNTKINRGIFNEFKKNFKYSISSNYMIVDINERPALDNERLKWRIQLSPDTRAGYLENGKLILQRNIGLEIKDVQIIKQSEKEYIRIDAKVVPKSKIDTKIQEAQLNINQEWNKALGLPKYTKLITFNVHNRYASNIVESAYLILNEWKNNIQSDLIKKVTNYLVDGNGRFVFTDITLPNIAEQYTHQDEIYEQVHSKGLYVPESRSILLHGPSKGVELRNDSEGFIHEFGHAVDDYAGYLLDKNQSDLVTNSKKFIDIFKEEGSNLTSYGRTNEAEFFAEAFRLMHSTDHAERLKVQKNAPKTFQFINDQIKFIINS
BoNT-F LC inh = blocks Botulinum neurotoxin F light chain protease. Multiplex microsphere protease cleavage assay, flow cytometry. inhibition, % at 10 µM. actives 0.22% (n = 360,000). AID 588497; in the data active = inhibition above about 35%, passing the limit was not always enough; inconclusive = no clear call, values can overlap the other calls
BoNT A protease = BoNT A light chain protease inhibition | multiplex microsphere protease substrate cleavage, flow cytometry | inhibition, % at 10 µM | actives 0.17% (n = 360,000)
Bead autofluor = compound fluorescence in toxin protease inhibitor counterscreen; compound autofluorescence counterscreen, microsphere flow cytometry; hits give high values; fluorescence intensity (test concentration not listed); actives 3.1% (n = 360,000); AID 624483; in the data active = fluorescence intensity above about 16000; inconclusive = no clear call, values can overlap the other calls
Large screens that a line does not name were inactive. Cut-off read from the data, not from the text of the source, unless noted: active = inhibition above about 30%; inconclusive = no clear call, values can overlap the other calls; inactive = below that.

COC(=O)CCC(=O)NNC(=O)c1cccc(Cl)c1	Bead autofluor 25239
COc1ccc(N2CCN(c3oc(-c4ccccc4OC)nc3C#N)CC2)cc1	Bead autofluor 21565
Cn1c(=O)cc(OCCCC(=O)NCc2ccco2)c2ccccc21	Bead autofluor 17294
CCCC(=O)c1c(O)[nH]c(=O)[nH]c1=O	Bead autofluor 22341
CN(c1ccc(O)cc1)c1nc(-c2cccs2)cs1	none
CCn1cc([N+](=O)[O-])c(C(=O)N2N=C3/C(=C/c4cccs4)CCCC3C2c2cccs2)n1 (centres undefined)	Bead autofluor 21392
C#CCn1c(S(=O)(=O)Cc2ccc(F)cc2)nc(-c2ccccc2)c1-c1ccccc1	Bead autofluor 16327
O=c1c2ccccc2sn1-c1ccc(S(=O)(=O)N2CCCCC2)cc1	none
O=C(COc1ccccc1)N(Cc1ccccc1)c1nc(-c2ccccc2)cs1	Bead autofluor 21962
COC(=O)C(C)N(C(=O)c1ccc(Cl)cc1)c1c(C)cccc1C (centres undefined)	Bead autofluor 21162
O=C(CSc1ncccc1-c1nc2ccccc2[nH]1)N1CCN(c2ccccc2F)CC1	Bead autofluor 17934
COc1cccc2cc(-c3nnc(SCC(=O)Nc4cc(C(F)(F)F)ccc4Cl)n3N)oc12	Bead autofluor 23578
O=C(NC1CCCCC1)N(Cc1cc2cc3c(cc2[nH]c1=O)OCCO3)CC1CCCO1 (centres undefined)	BoNT A protease inconclusive, Bead autofluor 18971
CCOC(=O)c1c(C)[nH]c(C)c1C(=O)COC(=O)Cc1n[nH]c(=O)c2ccccc12	none
CC(=O)Nc1ccc(S(=O)(=O)N2CCN(S(=O)(=O)c3ccc(NC(C)=O)cc3)CC2)cc1	none
CC(=O)Oc1ccccc1Cn1c(C)c(C(=O)NCc2ccc(Cl)c(Cl)c2)sc1=O	none
O=C(CCNC(=O)c1ccc(Br)o1)NCc1ccc(Cl)cc1	Bead autofluor 20990
O=C(CSc1ncnc2c1oc1ccccc12)Nc1ccc2c(c1)OCCO2	Bead autofluor 17420
CCN1CCc2c(sc(NC(=S)NC(=O)c3ccc(Cl)cc3)c2C(N)=O)C1	BoNT-F LC inh inconclusive, Bead autofluor 16287
CCOC(=O)c1c(NC(C)=O)sc2c1CCN(Cc1ccccc1)C2	none
Cc1cc(C)n(CC(C)NCc2cn[nH]c2-c2cccc3ccccc23)n1 (centres undefined)	none
COc1ccc(N/C(N)=N/c2nc(CSc3ccc(Cl)cc3)cc(=O)[nH]2)cc1	none
CCN1C(=N)N(c2ccccc2)C(=O)C(CC)(CC)C1=O	none
CSc1ccc(C(=S)N2CCN(CCO)CC2)cc1	none
COc1nsnc1N1CCOCC1	none
C[C@H](O)[C@@H]1CN2CCc3c([nH]c4ccccc34)[C@@H]2C[C@@H]1N(C)C(=O)OCc1ccccc1	none
O=C(N1CCOCC1)N1CCCC(c2nc(-c3cccs3)no2)C1 (centres undefined)	Bead autofluor 20689
O=C(/C=C/c1ccco1)NCC1(c2ccccc2)CCCC1	none
COc1cc(NC(=O)c2ccco2)c(OC)cc1NC(=O)CCC(=O)Nc1cc(C)ccc1C	Bead autofluor 20046
O=C1C(=Cc2ccc(Br)o2)C(=O)c2ccccc21	BoNT-F LC inh 34
C/C(=N/NC(=O)CNC(=O)COc1cccc(C)c1)c1ccc(Cl)cc1	none
CC1=CCC(C(=O)O)C(C(=O)O)C1 (centres undefined)	Bead autofluor 22181
O=C(NCCCN1CCCC1=O)c1cccc(S(=O)(=O)Nc2ccccc2Cl)c1	none
O=C(NC12CC3CC(CC(C3)C1)C2)c1cncc(O)c1	Bead autofluor 20010
CC(C(=O)N=c1sc2ccccc2n1C)N1C(=O)C2CC=CCC2C1=O (centres undefined)	Bead autofluor 21549
COCc1cc(=O)[nH]c(/N=C(\N)Nc2ccc(Cl)c(Cl)c2)n1	Anthrax LF prot inconclusive
Cc1ccc(S(=O)(=O)CCC(=O)N2CCN(c3ccc(Cl)cc3)CC2)cc1	Bead autofluor 17240
CCOC(=O)C1=CCN(S(=O)(=O)c2ccc(C)cc2)C1c1ccc(C(C)C)cc1 (centres undefined)	none
COc1ccc([C@H]2CN(c3ccc(OC)cc3)C(=O)[C@@H]2CC(=O)Nc2ccc(Br)cc2)cc1	none
Cc1cc(C(=O)COC(=O)C2=NNC(=O)CC2)c(C)n1-c1ccccc1	Bead autofluor 19448
CC(C)Cn1cc(C(=O)NCCCN2CCCC2=O)c2c3ccccc3n(C)c2c1=O	Bead autofluor 16933
CCc1ccc(OCCNC(=O)c2ccc(S(=O)(=O)N(C)C)cc2)cc1	Bead autofluor 22522
COc1ccc(-c2ccc(C(=O)NC3CCCCC3)c3occc23)c(C)c1	none
O=C(Nc1ccccc1)Nc1nnc([C@H]2C[C@H](O)[C@@H](CO)O2)s1	none
Cc1cc(OC(C)C(=O)NC2CC(C)(C)NC(C)(C)C2)c2c(C)c(C)c(=O)oc2c1 (centres undefined)	none
COc1ccc(C2CC(c3ccccc3)=NN2S(=O)(=O)c2ccc(C)cc2)c(OC)c1 (centres undefined)	Bead autofluor 20530
CC(C)(C)c1ccc(CC(=O)N2CCC2(C)C(=O)NS(=O)(=O)c2ccc(Cl)cc2)cc1 (centres undefined)	none
CC(C#N)On1c(SC(C)C#N)nc2ccccc2c1=O (centres undefined)	Bead autofluor 25088
CCc1c(C)sc(NC(=S)N2CCN(C(=O)C3CCCO3)CC2)c1C(=O)OC (centres undefined)	Bead autofluor 51235
Cc1[nH]c(=O)[nH]c(=O)c1S(=O)(=O)NCC12CC3CC(CC(C3)C1)C2	BoNT A protease inconclusive, Bead autofluor 21375
O=C1NN(c2ccccc2)C(=O)/C1=C\c1ccccc1OCC(=O)N1CCOCC1	Bead autofluor 21121
O=C(O)C1OC(C(=O)O)C(C(=O)O)C1C(=O)O (centres undefined)	none
COc1ccc(N2C[C@H](CSC)[C@@H](CC(=O)Nc3ccccc3)C2=O)cc1	none
Cc1ccc(SCc2cc(=O)[nH]c(/N=C(\N)Nc3ccc(C)c(C)c3)n2)cc1	Bead autofluor 25207
O=C(c1ccncc1)N(Cc1ccco1)Cc1cc2ccccc2[nH]c1=O	Bead autofluor 22113
Cn1c(=O)cc(OCCCC(=O)Nc2ccccn2)c2ccccc21	Bead autofluor 22529
O=C1c2ccccc2C(c2nnnn2-c2ccc3c(c2)OCCO3)N1CCCN1CCOCC1 (centres undefined)	none
CC(C)C(=O)N1CCN(c2nc(-c3ccc(Cl)cc3)cs2)CC1	none
CCOC(=O)C1=C(CCc2ccccc2)NC(=O)NC1c1ccc(Br)cc1 (centres undefined)	none
O=C(NCCO)c1ccc(-c2ccc3nncn3c2)cc1	none
COc1ccc(C2CC(=O)c3cnc(NC(=O)c4ccccc4)nc3C2)cc1OC (centres undefined)	none
CCN(CC)S(=O)(=O)c1ccc(OC)c(NC(=O)/C=C/c2ccco2)c1	BoNT-F LC inh 34.7
Cc1cc(C(=O)CSc2n[nH]c(N)n2)c(C)n1-c1ccccc1	Bead autofluor 16214
Cc1cc(C)n2nc(-c3cnn(C)c3C(F)(F)F)c(Cl)c2n1	none
COC(=O)CSc1cc(C)nc(NC(C)=O)n1	none
CC(C)N1CCc2c(sc(N)c2C#N)C1	Bead autofluor 19341
CC(C)Cn1cc(C(=O)NCCCN2CCC(C)CC2)c2c3ccccc3n(C)c2c1=O	none
COC(=O)/C=C(\C)NC(=O)c1cccs1	Bead autofluor 18031
Cc1ccc(C)c(S(=O)(=O)Nc2ccc(C(=O)N3CCCCC3)cc2)c1	none
CN1CCN(Cc2c(C#N)c3ccccc3n2C)CC1	BoNT A protease inconclusive, Bead autofluor 19926
Fc1ccc(C(c2nnnn2C2CCCC2)N2CCc3ccccc32)cc1 (centres undefined)	Bead autofluor 17043
